# Reference: publication PMC7862700, “An all-to-all approach to the identification of sequence-specific readers for epigenetic DNA modifications on cytosine”
# What was measured:
# Experiment in all cases: DAPPL (digital affinity profiling via proximity ligation, sequencing); 10 mM Tris-HCl pH 7.5, 50 mM NaCl, 1 mM DTT, 4% glycerol, room temperature, 30 min; GST-TFs on glutathione beads, 16-mer random dsDNA library, 0.1% formaldehyde crosslink after washing; high values mean tight binding
# [1] = molecular target: T1, FLI1 (Homo sapiens, UniProt Q01543 1-452); conditions: protein: recombinant; tags: N-terminal GST; dsDNA, one strand shown
# T1 sequence: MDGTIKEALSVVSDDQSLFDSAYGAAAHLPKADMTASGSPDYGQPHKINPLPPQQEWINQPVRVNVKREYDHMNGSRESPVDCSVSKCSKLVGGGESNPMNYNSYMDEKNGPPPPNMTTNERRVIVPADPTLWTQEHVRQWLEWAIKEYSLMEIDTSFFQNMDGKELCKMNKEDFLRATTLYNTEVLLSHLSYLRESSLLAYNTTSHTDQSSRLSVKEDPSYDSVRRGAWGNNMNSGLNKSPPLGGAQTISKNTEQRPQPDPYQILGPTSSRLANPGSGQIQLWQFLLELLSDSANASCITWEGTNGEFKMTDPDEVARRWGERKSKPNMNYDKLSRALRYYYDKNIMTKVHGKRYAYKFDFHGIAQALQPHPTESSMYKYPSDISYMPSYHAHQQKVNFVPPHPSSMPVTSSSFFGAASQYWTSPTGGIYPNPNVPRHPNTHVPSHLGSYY
# How it was run: (§1)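 Each value of binding signal is a hexamer's read frequency for a factor divided by the same hexamer's frequency in the tag-only sample. Barcoded, bead-captured GST fusions of human transcription factors made in yeast were pooled with that sample and incubated with 200 nmole of a random double-stranded 16-mer DNA library in Tris/NaCl/DTT/glycerol buffer at room temperature for 30 min. Washing, 0.1% formaldehyde crosslinking, proximity ligation, PCR and Illumina NextSeq500 sequencing followed.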
# [2] = molecular target: T2, ELK1 (Homo sapiens, UniProt P19419 1-428); conditions: protein: recombinant; tags: N-terminal GST; dsDNA, one strand shown
# T2 sequence: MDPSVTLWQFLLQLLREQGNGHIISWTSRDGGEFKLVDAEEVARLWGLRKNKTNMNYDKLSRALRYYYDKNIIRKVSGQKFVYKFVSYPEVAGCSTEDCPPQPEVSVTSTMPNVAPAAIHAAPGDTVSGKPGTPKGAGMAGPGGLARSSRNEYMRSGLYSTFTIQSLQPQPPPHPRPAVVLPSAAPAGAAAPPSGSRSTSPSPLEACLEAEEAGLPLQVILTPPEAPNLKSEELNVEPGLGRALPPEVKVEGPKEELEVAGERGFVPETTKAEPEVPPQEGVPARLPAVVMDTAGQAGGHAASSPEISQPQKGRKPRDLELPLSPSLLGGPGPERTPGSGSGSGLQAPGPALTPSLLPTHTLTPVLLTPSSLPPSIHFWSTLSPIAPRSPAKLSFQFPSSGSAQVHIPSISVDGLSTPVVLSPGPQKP
# How it was run: as §1
# [3] = molecular target: T3, GABPA (Homo sapiens, UniProt Q06546 1-454); conditions: protein: recombinant; tags: N-terminal GST; dsDNA, one strand shown
# T3 sequence: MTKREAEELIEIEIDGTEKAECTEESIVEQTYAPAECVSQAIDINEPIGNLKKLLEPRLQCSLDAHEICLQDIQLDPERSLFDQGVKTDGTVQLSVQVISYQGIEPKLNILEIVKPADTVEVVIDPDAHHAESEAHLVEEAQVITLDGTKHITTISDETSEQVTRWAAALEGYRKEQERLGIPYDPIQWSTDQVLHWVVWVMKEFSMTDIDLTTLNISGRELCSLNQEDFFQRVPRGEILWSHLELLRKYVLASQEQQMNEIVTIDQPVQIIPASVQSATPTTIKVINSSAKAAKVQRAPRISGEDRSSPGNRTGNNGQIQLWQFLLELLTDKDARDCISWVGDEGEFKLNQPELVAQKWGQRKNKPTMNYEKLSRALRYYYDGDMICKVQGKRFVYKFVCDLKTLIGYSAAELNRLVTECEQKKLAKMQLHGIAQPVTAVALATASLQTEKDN
# How it was run: as §1
# [4] = molecular target: T4, ERG (Homo sapiens, UniProt P11308 1-479); conditions: protein: recombinant; tags: N-terminal GST; dsDNA, one strand shown
# T4 sequence: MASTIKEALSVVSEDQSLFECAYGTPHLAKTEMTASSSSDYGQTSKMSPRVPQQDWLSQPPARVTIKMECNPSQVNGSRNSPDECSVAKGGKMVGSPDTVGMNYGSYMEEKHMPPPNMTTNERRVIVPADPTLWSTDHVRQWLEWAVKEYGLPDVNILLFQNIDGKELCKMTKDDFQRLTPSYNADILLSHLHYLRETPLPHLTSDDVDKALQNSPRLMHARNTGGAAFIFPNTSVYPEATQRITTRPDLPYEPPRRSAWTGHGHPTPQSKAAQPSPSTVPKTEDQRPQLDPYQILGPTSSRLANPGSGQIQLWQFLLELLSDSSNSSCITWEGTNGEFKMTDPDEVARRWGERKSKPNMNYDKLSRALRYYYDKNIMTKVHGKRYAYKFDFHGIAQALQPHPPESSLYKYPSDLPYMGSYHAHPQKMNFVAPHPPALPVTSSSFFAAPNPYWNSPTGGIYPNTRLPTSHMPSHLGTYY
# How it was run: as §1
# [5] = molecular target: ELF1 (Homo sapiens, UniProt P32519 1-619); conditions: protein: recombinant; tags: N-terminal GST; dsDNA, one strand shown
# How it was run: as §1
# [6] = molecular target: T5, EHF (Homo sapiens, UniProt Q9NZC4 1-300); conditions: protein: recombinant; tags: N-terminal GST; dsDNA, one strand shown
# T5 sequence: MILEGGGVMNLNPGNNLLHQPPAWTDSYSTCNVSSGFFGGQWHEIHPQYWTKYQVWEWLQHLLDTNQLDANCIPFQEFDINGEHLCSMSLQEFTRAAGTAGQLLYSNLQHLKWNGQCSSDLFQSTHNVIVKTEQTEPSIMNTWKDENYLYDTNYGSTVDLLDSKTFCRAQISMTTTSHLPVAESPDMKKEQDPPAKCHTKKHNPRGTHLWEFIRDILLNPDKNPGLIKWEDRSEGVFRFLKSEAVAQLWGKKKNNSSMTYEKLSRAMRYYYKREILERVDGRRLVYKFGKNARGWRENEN
# How it was run: as §1
# [7] = molecular target: SPI1 (Homo sapiens, UniProt P17947 1-270); conditions: protein: recombinant; tags: N-terminal GST; dsDNA, one strand shown
# How it was run: as §1
# [8] = molecular target: SPIB (Homo sapiens, UniProt Q01892 1-262); conditions: protein: recombinant; tags: N-terminal GST; dsDNA, one strand shown
# How it was run: as §1
# [9] = molecular target: T6, ELK3 (Homo sapiens, UniProt P41970 1-407); conditions: protein: recombinant; tags: N-terminal GST; dsDNA, one strand shown
# T6 sequence: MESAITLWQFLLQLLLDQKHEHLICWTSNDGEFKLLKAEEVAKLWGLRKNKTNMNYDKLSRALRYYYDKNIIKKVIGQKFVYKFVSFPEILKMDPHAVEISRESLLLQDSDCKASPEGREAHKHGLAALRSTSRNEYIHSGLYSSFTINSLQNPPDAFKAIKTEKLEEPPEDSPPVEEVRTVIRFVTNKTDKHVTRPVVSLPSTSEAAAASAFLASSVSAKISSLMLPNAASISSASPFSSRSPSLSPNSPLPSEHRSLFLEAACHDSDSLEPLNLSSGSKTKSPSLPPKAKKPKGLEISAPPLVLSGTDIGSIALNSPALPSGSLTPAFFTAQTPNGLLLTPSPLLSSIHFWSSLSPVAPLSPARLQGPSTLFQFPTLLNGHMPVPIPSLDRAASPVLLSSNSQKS
# How it was run: as §1
# [10] = molecular target: T7, FEV (Homo sapiens, UniProt Q99581 1-238); conditions: protein: recombinant; tags: N-terminal GST; dsDNA, one strand shown
# T7 sequence: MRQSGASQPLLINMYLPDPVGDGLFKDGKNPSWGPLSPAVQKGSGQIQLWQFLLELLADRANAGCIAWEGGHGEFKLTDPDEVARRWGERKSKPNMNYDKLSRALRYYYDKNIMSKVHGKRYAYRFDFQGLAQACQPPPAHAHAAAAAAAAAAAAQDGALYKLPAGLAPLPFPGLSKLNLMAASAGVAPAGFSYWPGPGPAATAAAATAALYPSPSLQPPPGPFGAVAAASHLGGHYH
# How it was run: as §1
# [11] = molecular target: ETV5 (Homo sapiens, UniProt P41161 1-510); conditions: protein: recombinant; tags: N-terminal GST; dsDNA, one strand shown
# How it was run: as §1
# [12] = molecular target: HSF1 (Homo sapiens, UniProt Q00613 1-529); conditions: protein: recombinant; tags: N-terminal GST; chain copies: 3; dsDNA, one strand shown
# How it was run: as §1
# [13] = molecular target: T8, SPIC (Homo sapiens, UniProt Q8N5J4 1-248); conditions: protein: recombinant; tags: N-terminal GST; dsDNA, one strand shown
# T8 sequence: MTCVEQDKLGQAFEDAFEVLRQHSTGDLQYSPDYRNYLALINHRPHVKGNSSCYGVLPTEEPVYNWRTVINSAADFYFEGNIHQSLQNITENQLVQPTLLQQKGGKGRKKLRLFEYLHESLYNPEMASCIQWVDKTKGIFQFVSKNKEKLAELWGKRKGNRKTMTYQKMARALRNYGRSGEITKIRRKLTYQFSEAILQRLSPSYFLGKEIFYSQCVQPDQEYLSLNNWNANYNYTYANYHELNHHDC
# How it was run: as §1
# [14] = molecular target: ELF4 (Homo sapiens, UniProt Q99607 1-663); conditions: protein: recombinant; tags: N-terminal GST; dsDNA, one strand shown
# How it was run: as §1
# [15] = molecular target: T9, ELK4 (Homo sapiens, UniProt P28324-2 1-405); conditions: protein: recombinant; tags: N-terminal GST; dsDNA, one strand shown
# T9 sequence: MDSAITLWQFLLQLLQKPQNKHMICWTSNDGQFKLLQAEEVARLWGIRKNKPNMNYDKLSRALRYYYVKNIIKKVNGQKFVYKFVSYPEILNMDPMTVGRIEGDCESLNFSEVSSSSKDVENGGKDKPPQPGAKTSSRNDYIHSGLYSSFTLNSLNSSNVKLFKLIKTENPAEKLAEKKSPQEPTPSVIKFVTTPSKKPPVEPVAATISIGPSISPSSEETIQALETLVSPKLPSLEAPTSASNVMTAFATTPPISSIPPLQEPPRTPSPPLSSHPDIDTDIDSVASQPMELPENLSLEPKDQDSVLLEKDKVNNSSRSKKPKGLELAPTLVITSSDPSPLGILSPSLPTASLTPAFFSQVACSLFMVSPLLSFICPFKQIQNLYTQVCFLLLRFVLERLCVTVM
# How it was run: as §1
# [16] = molecular target: T10, ETV2 (Homo sapiens, UniProt O00321 1-342); conditions: protein: recombinant; tags: N-terminal GST; dsDNA, one strand shown
# T10 sequence: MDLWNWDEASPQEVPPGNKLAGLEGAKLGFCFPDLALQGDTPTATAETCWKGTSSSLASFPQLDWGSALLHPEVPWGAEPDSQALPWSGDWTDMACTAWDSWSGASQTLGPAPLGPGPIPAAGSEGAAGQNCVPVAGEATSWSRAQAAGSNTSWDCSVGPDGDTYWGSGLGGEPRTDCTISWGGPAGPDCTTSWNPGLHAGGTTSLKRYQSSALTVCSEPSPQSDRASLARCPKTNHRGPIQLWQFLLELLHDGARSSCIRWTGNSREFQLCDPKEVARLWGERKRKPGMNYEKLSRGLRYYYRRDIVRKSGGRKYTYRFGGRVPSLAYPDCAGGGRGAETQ
# How it was run: as §1
# [17] = molecular target: T11, ELF3 (Homo sapiens, UniProt P78545 1-371); conditions: protein: recombinant; tags: N-terminal GST; dsDNA, one strand shown
# T11 sequence: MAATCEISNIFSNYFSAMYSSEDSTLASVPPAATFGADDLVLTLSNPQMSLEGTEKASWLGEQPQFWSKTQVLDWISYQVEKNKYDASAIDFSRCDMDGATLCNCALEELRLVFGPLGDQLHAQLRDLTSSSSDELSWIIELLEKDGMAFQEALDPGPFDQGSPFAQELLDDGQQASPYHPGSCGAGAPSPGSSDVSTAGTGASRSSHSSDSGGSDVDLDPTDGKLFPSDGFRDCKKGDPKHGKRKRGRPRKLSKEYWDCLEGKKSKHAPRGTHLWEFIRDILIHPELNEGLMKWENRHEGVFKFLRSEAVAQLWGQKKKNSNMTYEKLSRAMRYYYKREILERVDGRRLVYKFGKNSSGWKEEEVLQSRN
# How it was run: as §1
# [18] = molecular target: ETV1 (Homo sapiens, UniProt P50549 1-477); conditions: protein: recombinant; tags: N-terminal GST; dsDNA, one strand shown
# How it was run: as §1
# ETV5, sequence (P41161 whole entry): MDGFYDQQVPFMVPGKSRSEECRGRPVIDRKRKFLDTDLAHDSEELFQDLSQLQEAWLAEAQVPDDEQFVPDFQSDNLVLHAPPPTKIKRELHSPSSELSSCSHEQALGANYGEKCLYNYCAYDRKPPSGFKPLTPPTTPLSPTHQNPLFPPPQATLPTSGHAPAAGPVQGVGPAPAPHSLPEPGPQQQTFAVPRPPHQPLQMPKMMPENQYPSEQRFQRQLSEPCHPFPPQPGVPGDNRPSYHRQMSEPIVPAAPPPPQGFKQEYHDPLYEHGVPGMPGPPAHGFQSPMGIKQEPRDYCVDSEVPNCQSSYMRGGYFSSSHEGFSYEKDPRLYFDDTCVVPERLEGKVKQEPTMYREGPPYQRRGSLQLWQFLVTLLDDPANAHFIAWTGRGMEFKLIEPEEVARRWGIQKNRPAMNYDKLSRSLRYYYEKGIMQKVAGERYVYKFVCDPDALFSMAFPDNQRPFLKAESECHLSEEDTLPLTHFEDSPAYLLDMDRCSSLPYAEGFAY
# ELF1, sequence (P32519 whole entry): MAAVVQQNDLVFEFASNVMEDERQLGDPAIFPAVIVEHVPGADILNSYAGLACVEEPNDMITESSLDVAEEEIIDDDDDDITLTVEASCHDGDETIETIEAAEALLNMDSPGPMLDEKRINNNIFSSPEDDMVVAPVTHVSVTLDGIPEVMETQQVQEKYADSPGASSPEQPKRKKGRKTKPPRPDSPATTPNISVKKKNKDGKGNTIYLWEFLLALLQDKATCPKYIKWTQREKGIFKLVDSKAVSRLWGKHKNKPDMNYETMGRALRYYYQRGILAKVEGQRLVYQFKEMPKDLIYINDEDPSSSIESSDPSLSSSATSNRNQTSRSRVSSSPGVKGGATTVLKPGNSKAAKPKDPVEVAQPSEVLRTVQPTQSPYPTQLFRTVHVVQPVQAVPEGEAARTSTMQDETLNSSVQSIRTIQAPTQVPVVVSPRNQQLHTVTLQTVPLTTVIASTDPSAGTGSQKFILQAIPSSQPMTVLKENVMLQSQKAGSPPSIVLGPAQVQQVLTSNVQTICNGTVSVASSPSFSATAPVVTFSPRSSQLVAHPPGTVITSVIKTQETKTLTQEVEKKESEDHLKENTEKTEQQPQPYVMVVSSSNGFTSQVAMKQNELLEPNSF
# ETV1, sequence (P50549 whole entry): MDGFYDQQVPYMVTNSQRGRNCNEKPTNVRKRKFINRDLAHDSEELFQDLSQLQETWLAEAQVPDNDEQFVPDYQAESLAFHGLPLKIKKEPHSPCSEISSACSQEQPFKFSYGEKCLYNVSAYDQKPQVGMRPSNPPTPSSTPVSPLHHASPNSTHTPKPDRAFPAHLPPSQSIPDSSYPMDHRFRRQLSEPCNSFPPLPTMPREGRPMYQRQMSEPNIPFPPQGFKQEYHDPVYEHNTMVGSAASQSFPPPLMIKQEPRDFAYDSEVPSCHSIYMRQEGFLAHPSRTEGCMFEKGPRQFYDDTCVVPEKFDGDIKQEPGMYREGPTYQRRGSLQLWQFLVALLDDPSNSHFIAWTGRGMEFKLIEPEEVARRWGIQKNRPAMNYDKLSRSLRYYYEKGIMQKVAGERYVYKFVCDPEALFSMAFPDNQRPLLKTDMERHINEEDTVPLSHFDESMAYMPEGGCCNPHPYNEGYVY
# ELF4, sequence (Q99607 whole entry): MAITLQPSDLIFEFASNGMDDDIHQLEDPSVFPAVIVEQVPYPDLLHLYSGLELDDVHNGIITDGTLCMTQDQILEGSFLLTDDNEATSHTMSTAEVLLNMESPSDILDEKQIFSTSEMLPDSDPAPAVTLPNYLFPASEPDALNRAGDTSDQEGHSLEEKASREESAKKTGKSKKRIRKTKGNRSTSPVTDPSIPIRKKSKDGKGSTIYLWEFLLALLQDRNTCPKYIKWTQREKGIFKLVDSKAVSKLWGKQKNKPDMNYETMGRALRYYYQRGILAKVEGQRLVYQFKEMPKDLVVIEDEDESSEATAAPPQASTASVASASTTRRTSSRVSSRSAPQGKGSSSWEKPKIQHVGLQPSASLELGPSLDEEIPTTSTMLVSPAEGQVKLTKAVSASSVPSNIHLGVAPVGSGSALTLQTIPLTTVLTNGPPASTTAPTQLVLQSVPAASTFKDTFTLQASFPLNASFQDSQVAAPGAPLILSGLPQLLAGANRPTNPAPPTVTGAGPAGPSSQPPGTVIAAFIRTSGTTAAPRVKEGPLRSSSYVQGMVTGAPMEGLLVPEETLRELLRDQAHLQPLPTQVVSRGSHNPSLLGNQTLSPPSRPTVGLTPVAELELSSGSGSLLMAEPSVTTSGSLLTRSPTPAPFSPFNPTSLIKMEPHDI
# HSF1, sequence (Q00613 whole entry): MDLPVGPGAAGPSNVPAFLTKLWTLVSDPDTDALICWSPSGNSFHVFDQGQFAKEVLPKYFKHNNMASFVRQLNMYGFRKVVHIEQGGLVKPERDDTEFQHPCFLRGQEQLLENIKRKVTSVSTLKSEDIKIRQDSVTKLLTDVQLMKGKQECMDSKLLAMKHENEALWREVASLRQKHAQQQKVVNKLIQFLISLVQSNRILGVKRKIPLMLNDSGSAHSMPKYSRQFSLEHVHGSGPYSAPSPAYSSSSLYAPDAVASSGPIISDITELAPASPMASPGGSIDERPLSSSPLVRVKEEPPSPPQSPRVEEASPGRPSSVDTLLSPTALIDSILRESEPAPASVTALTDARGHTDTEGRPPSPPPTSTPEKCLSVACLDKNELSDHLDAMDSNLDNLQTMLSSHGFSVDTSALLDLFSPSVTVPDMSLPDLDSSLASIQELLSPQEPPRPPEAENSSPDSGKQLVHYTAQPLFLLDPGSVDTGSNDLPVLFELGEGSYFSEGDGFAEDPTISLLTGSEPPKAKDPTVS
# SPIB, sequence (Q01892 whole entry): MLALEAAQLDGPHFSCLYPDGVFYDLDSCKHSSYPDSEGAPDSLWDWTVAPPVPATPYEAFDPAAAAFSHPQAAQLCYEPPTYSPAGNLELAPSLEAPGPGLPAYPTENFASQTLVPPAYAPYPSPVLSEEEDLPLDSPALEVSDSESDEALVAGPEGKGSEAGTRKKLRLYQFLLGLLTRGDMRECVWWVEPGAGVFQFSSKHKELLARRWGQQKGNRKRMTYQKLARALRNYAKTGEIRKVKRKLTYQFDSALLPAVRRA
sequence,measurement,setting,value
GAAATG,binding signal,[1],"1.52 fold enrichment (6-mer frequency, TF over GST control)"
same,binding signal,[2],"1.61 fold enrichment (6-mer frequency, TF over GST control)"
same,binding signal,[3],"1.55 fold enrichment (6-mer frequency, TF over GST control)"
same,binding signal,[4],"1.73 fold enrichment (6-mer frequency, TF over GST control)"
same,binding signal,[5],"1.54 fold enrichment (6-mer frequency, TF over GST control)"
same,binding signal,[6],"1.65 fold enrichment (6-mer frequency, TF over GST control)"
same,binding signal,[7],"1.67 fold enrichment (6-mer frequency, TF over GST control)"
same,binding signal,[8],"1.6 fold enrichment (6-mer frequency, TF over GST control)"
same,binding signal,[9],"1.6 fold enrichment (6-mer frequency, TF over GST control)"
same,binding signal,[10],"1.77 fold enrichment (6-mer frequency, TF over GST control)"
same,binding signal,[11],"1.7 fold enrichment (6-mer frequency, TF over GST control)"
same,binding signal,[12],"1.1 fold enrichment (6-mer frequency, TF over GST control)"
same,binding signal,[13],"1.56 fold enrichment (6-mer frequency, TF over GST control)"
same,binding signal,[14],"1.49 fold enrichment (6-mer frequency, TF over GST control)"
same,binding signal,[15],"1.65 fold enrichment (6-mer frequency, TF over GST control)"
same,binding signal,[16],"1.55 fold enrichment (6-mer frequency, TF over GST control)"
same,binding signal,[17],"1.78 fold enrichment (6-mer frequency, TF over GST control)"
same,binding signal,[18],"1.58 fold enrichment (6-mer frequency, TF over GST control)"
